{"source": "PubChem BioAssay AID1508648", "about": "(National Center for Advancing Translational Sciences (NCATS), 2021)", "note": "Records with an inconclusive call do not appear. A number with no mark means an inactive call. Calls of active or inactive are those of the source. The call rests on the fitted dose curve; in most records, active means well fitted cell-killing curve with a large enough effect; inconclusive means small, poorly fitted or top-dose-only effect, or effect the other way; inactive means flat fitted curve, though single readings scatter."}
{"experiment": "Cell viability assay in S16 Pmp22-HiBiT cells - Confirmatory screen", "conditions": "S16 Schwann Pmp22-HiBiT viability, CellTiter-Glo, 24 h; series mostly up to 27.9 µM; activity change, negative = viability loss: at the top concentration", "text": "Assay Provider: Jim Inglese Ph.D. National Center for Advancing Translational Science, National Institutes of Health, Rockville, MD CMT is a heterogeneous group of neurological disorders that affect approximately 1 in 2,500 people. In particular, the most common form of CMT, CMT1A is genetically linked to the duplication of the PMP22 gene which leads to Schwann cell overexpression, thus manifesting itself as a typical case of dose-sensitive diseases. To identify small molecule compounds that can mediate the expression of PMP22 we developed a phenotypic assay screening strategy by utilizing genome editing techniques to construct Schwann cell lines containing novel reporter technology to monitor the transcriptional or translational regulation of PMP22. For high sensitivity we use a bioluminescent reporter system embedded in the 3' UTR of the PMP22 gene (S16(c9) Pmp22-F2sN) to identify compounds that inhibit gene expression. […] We can further discriminate the effect of all transcriptionally active molecules on PMP22 translation or stability with an assay that incorporates a short NLuc peptide (HiBiT) at the C-terminus of expressed PMP22 (S16(f8) PMP22-HiBiT) allowing alpha complementation and luminescence detection of membrane-associated PMP22 protein. These assays were screened against the NCATS Sytravon Library Collection. Miniaturization of these assays to 1536-well plate format for quantitative high throughput screening (qHTS) yielded rich data sets immediately from the qHTS assay (S16(c9) Pmp22-F2sN), when compared with data from a cell viability assay (Cell TiterGlo) to identify compounds that decreased the output signals through cellular toxicity to streamline the selection process of actives for subsequent characterization using the HiBiT assay (S16(f8) PMP22-HiBiT).\nCell viability assay in S16 Pmp22-HiBiT cells PROTOCOL TABLE (format as described by Inglese J, Shamu CE and Guy RK. 2007) SEQUENCE No. (e.g., 1, 2, 3, etc.); PARAMETER (e.g., Cells, Incubation, Reagent, etc.); VALUE and DESCRIPTION. 1. Cells. Add 500-1,000 cells in 4 uL in growth media (DMEM High Glucose, No Phenol Red media + 10% heat-inactivated FBS + 1% Pen/Strep supplemented media) per well into Greiner 1536-well white/solid bottom high base, TC-treated plates. 2. Compounds. Library compounds and controls added at 23nL per well, transferred by Pin Tool. 3. Incubation. Incubate plates at 37C, 5% CO2, 95% RH for 24 h. 4. Reagent. Add 3uL CellTiter-Glo per well of Greiner 1536-well plates. 5. Incubation. Incubate plates at room temperature for 15 min., protect from light. 6. Detector. Luminescence measured using CCD-based camera (Viewlux). NOTES (numbers refer to Sequence numbers above; values are from representative experiments) 6. Luminescence Read: Clear filter; Exposure = 1 sec, Gain = High, Speed = Slow, Binning = 2X REFERENCES: 1. Inglese J, Shamu CE and Guy RK, Reporting data from high throughput screening of small molecule libraries, Nature Chemical Biology, 2007, 3(8): 438-441. doi.org/10.1038/nchembio0807-438 2. Yasgar A, Shinn P, Jadhav A, Auld DS, Michael S, Zheng W, Austin CP, Inglese J and Simeonov A, Compound Management for Quantitative High-Throughput Screening. J. Assoc. Lab. Auto., 2008, 13: 79-89. doi: 10.1016/j.jala.2007.12.004", "units": {"activity change, negative = viability loss": "%"}}
{"smiles": "CCOc1ccc(C(=O)c2cnc3ccc(Cl)cc3c2S(=O)(=O)c2ccc(C)cc2)cc1", "activity change, negative = viability loss": 9.48}
{"smiles": "O=S(=O)(NCC(c1ccco1)S(=O)(=O)c1cccs1)c1ccc(Cl)cc1", "note": "(configuration not stated)", "activity change, negative = viability loss": -23.4}
{"smiles": "COc1ccc(NC(=O)CCS(=O)(=O)c2nc(-c3cccs3)cc(C(F)(F)F)n2)cc1", "activity change, negative = viability loss": -4.25}
{"smiles": "Cc1cccc(CS(=O)(=O)c2ncc(Cl)c(C(=O)Nc3nc4ccc(F)cc4s3)n2)c1", "Potency": "14.5 µM (active)"}
{"smiles": "COc1cccc(-n2c(SCC(=O)c3ccc(Cl)cc3)nc3c([nH]c4ccccc43)c2=O)c1", "Potency": "10.2 µM (active)"}
{"smiles": "COC(=O)c1c(-c2ccc(Cl)cc2)noc1N1CCN(c2cccc(C(F)(F)F)c2)CC1", "Potency": "10.2 µM (active)"}
{"smiles": "Cc1cccc(-n2c(=O)c3c(c4cc(C)ccc4n3C)n(CC(=O)NCCC3=CCCCC3)c2=O)c1", "activity change, negative = viability loss": -5.38}
